Experimental data reported in the antibiotic and cytotoxicity screens of Wong et al. (2023).
In all, about 39,000 compounds went through this assay and about 1,500 (3.8%) were called active. For the sample, actives were picked, then their nearest neighbours and some compounds at random.

The molecules below were run on HSkMC (human skeletal muscle cells) (assay: cytotoxicity call (relative viability < 0.9)). Conditions: 10 µM.

Row | SMILES | cytotoxicity call
1 | C[C@H](CO)N1C[C@H](C)[C@@H](CN(C)C(=O)Nc2cccc3ccccc23)Oc2c(NC(=O)c3nc4ccccc4s3)cccc2C1=O | active
2 | C[C@H](CO)N1C[C@H](C)[C@@H](CN(C)S(=O)(=O)c2ccccc2F)Oc2cc(-c3ccncc3)ccc2S1(=O)=O | inactive
3 | CO[C@@H]1CN(C)C(=O)c2cc(NS(C)(=O)=O)ccc2OC[C@H](C)N(C(=O)C2CCCCC2)C[C@@H]1C | inactive
4 | CC(=O)O[C@H]1CC(C)(C)C[C@H]2[C@]13CO[C@@]21CC[C@@H]2[C@@]4(C)CC[C@H](O[C@@H]5O[C@H](C(=O)O)[C@@H](O)[C@H](O[C@@H]6O[C@H](CO)[C@H](O)[C@H](O)[C@H]6O[C@@H]6O[C@@H](C)[C@H](O)[C@@H](O)[C@H]6O)[C@H]5O[C@@H]5O[C@H](CO)[C@@H](O)[C@H](O)[C@H]5O)C(C)(C)[C@@H]4CC[C@@]2(C)[C@]1(C)C[C@H]3O | inactive
5 | CCOc1ccc(S(N)(=O)=O)cc1 | inactive
6 | C[C@@H]1CCCCO[C@@H](CN(C)Cc2ccc(Cl)c(Cl)c2)[C@H](C)CN([C@H](C)CO)C(=O)c2cc(NS(=O)(=O)c3ccc(F)cc3)ccc2O1 | active
7 | Oc1c(Cl)cc(Cl)cc1Sc1cc(Cl)cc(Cl)c1O | active
8 | COc1ccc(C#Cc2cccc(-c3nc(C(=O)N4CCN(Cc5ccccc5)CC4)cc4c3[C@H](CCO)N(S(=O)C(C)(C)C)C4)c2)cc1OC (stereo not given in full) | inactive
9 | C[C@@H]1CN([C@H](C)CO)C(=O)c2cc(NC(=O)Cc3cn(C)c4ccccc34)ccc2O[C@@H]1CN(C)Cc1ccc(C(F)(F)F)cc1 | active
10 | C[C@@H]1CN([C@H](C)CO)C(=O)c2cc(NS(=O)(=O)c3ccccc3)ccc2O[C@H]1CN(C)S(C)(=O)=O | inactive
11 | COC(=O)C[C@@H]1CC[C@@H]2[C@H](COC[C@H](O)CN2S(=O)(=O)c2ccc(F)cc2)O1 | inactive
12 | CN(C)c1ncnc2c1ncn2[C@H]1O[C@@H](CO)[C@@H](N)[C@@H]1O | inactive
13 | C[C@H]1CN([C@@H](C)CO)S(=O)(=O)c2ccc(-c3cncnc3)cc2O[C@@H]1CN(C)C(=O)C1CCCCC1 | inactive
14 | C[C@H](CO)N1C[C@H](C)[C@H](CN(C)S(=O)(=O)c2ccccc2)Oc2ccc(NS(=O)(=O)c3ccccc3)cc2CC1=O | inactive
15 | C[C@H]1CN([C@@H](C)CO)C(=O)c2cc(NS(=O)(=O)c3ccccc3)ccc2O[C@H]1CN(C)Cc1ccc(Oc2ccccc2)cc1 | inactive
16 | C=CCNC(=O)[C@H]1[C@@H]2C(=O)O[C@@H](c3ccccc3)[C@@H](c3ccccc3)N2[C@@H](c2ccccc2OCCO)[C@]12C(=O)N(C(=O)OCCOC)c1ccc(C#CC3(O)CCCCCC3)cc12 | inactive
17 | COc1ccc(CN(C)C[C@@H]2OCCCC[C@@H](C)Oc3ccc(NC(=O)c4ccncc4)cc3C(=O)N([C@H](C)CO)C[C@H]2C)cc1 | inactive

Row | SMILES | cytotoxicity call
18 | C[C@@H]1CCCCO[C@@H](CN(C)Cc2ccc3c(c2)OCO3)[C@H](C)CN([C@H](C)CO)C(=O)c2cc(NC(=O)Nc3ccc4c(c3)OCO4)ccc2O1 | inactive
19 | C[C@@H]1CN([C@@H](C)CO)S(=O)(=O)c2ccc(C#CCN(C)C)cc2O[C@@H]1CN(C)Cc1ccccc1F | inactive
20 | CN(C)CCCNC(=O)C[C@H]1C=C[C@@H](NS(=O)(=O)c2ccccc2)[C@@H](CO)O1 | inactive
21 | C[C@@H]1CCCCO[C@H](CN(C)Cc2ccc(Cl)c(Cl)c2)[C@@H](C)CN([C@H](C)CO)C(=O)c2cc(NS(=O)(=O)c3ccccc3)ccc2O1 | inactive
22 | Cc1noc(C)c1NC(=O)Nc1cccc2c1O[C@H](CN(C)Cc1ccc(C(F)(F)F)cc1)[C@@H](C)CN([C@@H](C)CO)C2=O | inactive
23 | C[C@@H]1CN([C@H](C)CO)C(=O)c2cc(NS(C)(=O)=O)ccc2O[C@@H](C)CCCCO[C@@H]1CN(C)Cc1ccncc1 | inactive
24 | O=C(O)c1cn(C2CC2)c2cc(N3CCC(O)(COc4ccc(N5C[C@H](CO)OC5=O)cc4F)CC3)c(F)cc2c1=O | inactive
25 | CO[C@H]1O[C@H](CO)[C@@H](OC(=O)Nc2ccccc2-c2ccccc2)[C@H](OC(=O)Nc2ccccc2-c2ccccc2)[C@@H]1OC(=O)Nc1ccccc1-c1ccccc1 | inactive
26 | CCNC(=O)C[C@@H]1C=C[C@H](NC(=O)C2CC2)[C@@H](CO)O1 | inactive
27 | C[C@@H]1CN([C@H](C)CO)C(=O)Cc2cc(NS(=O)(=O)c3cn(C)cn3)ccc2O[C@@H]1CN(C)Cc1ccc(C(=O)O)cc1 | inactive
28 | COc1ccc(S(=O)(=O)Nc2ccc3c(c2)CC(=O)N([C@@H](C)CO)C[C@H](C)[C@@H](CN(C)S(=O)(=O)c2cn(C)cn2)O3)cc1 | inactive
29 | C[C@H]1CN([C@@H](C)CO)C(=O)c2cc(NC(=O)Cc3cn(C)c4ccccc34)ccc2O[C@H]1CN(C)C(=O)Nc1cccc2ccccc12 | inactive
30 | N[C@@H]1CONC1=O | inactive
31 | C[C@@H]1CN([C@@H](C)CO)C(=O)c2cc(NS(=O)(=O)c3ccc(F)cc3)ccc2O[C@@H](C)CCCCO[C@@H]1CN(C)Cc1ccc(C(F)(F)F)cc1 | inactive
32 | C[C@H](CO)N1C[C@H](C)[C@@H](CN(C)Cc2ccc(C(=O)O)cc2)Oc2c(NS(=O)(=O)c3cn(C)cn3)cccc2C1=O | inactive
33 | O=C(C[C@H]1C[C@@H]2c3cc(NC(=O)Nc4ccc(C(F)(F)F)cc4)ccc3O[C@@H]2[C@@H](CO)O1)NCc1cc(F)ccc1F | active
